High-throughput results as filed in PubChem BioAssay.
Compounds with a hit are over-represented: about 0.75% of the library has one in this group of screens.
TSHR antagonist – antagonists of human thyroid stimulating hormone receptor | P16473 | TSHR-expressing cells, TSH-stimulated cAMP HTRF, 2 h; active compounds read low | activity change, negative = inhibition, % at 11.5 µM | actives 0.2% (n = 330,000) | AID 504810;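 active = activity change below a set negative limit, meaning inhibition stronger than a set level, cut at about -70% in these data; inconclusive = activity change between two set negative limits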; also: % is scaled to controls: 0 for no effect and ±100 for the full control effect
Target sequence (P16473 whole entry, looked up): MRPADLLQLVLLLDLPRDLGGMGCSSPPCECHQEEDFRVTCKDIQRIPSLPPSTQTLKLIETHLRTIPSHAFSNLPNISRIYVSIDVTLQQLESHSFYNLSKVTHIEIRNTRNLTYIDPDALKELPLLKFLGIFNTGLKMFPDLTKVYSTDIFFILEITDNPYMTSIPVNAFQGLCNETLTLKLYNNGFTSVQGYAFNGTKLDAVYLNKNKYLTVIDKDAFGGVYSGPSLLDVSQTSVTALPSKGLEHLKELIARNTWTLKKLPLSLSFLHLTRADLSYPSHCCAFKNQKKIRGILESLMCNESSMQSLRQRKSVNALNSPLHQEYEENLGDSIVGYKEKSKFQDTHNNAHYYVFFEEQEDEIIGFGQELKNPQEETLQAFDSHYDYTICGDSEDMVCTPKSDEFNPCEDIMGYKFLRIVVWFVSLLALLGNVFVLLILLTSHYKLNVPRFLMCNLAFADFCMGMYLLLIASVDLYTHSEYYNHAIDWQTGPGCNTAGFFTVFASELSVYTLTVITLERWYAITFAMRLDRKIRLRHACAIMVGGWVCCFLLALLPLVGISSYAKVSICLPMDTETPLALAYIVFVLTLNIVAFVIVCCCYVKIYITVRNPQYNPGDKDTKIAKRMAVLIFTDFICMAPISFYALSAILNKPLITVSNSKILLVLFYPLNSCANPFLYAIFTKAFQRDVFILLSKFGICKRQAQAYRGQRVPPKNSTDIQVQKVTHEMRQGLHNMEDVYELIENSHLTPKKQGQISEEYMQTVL
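Competitive HTRF cAMP read-out (cryptate anti-cAMP antibody, cAMP-d2; 30 min, room temperature) in freshly harvested TSHR cells. Compounds added before TSH at EC80 (4nM final), followed by 2 hours' incubation at 37 deg C.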
uPA surface inh – inhibitors of cell surface uPA generation; cell surface uPA generation assay, qHTS; Potency, µM (series often up to 38.3 µM), for the others: at the highest dose activity change, negative = inhibition, usual class: inhibitors; actives 0.31% (n = 330,000); active = well fitted inhibition curve with a large enough effect; inconclusive = small, poorly fitted or top-dose-only effect; inactive = no such curve, though single readings can be large or run the other way; tested in mouse RAW 264.7 cells; also: potency is read from the fitted curve at half-maximal effect; % is scaled to controls: 0 for no effect and ±100 for the full control effect; nearly all actives have a fitted effect of over 55% in size
TCR activator – activators of T cell receptors | AID 504894 | 330,000 tested, under 10 active | Potency, µM (top dose mostly 9.22 µM), inactives show at the top dose activation of IL-2 secretion, most hits filed as activators | primary human leukocytes, anti-CD3, IL-2 HTRF, 48 h; also: % of control where 0% means no effect
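48 hr co-incubation of compounds, a-CD3 beads and primary human leukocytes; IL-2 quantified homogeneously by HTRF with anti-IL-2 K and d2 conjugates.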
PKM2 act – increases activity of human pyruvate kinase M2; P14618; purified PKM2, Kinase-Glo ATP luminescence, activation; response scale: 0% is enzyme alone, no compound; Potency, µM (top dose mostly 57.5 µM), inactives show top-dose activation, most hits filed as activators; actives 0.34% (n = 260,000); also: potency is read from the fitted curve at half-maximal effect; % is scaled to controls: 0 for no effect and ±100 for the full control effect; nearly all actives have a fitted effect of over 55% in size
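ATP formation by purified human PK-M2, quantified via coupled luciferase luminescence after 1 h at room temperature with 0.1 mM ADP and 0.5 mM PEP final.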
* marks the source's active call; other numbers are inactive results; u = inconclusive; x = no result given; [ ] = another dose, or the depositor's remark. Unless noted, calls follow the shape of the dose curve; as a rule, active = well fitted curve in the direction sought with a large enough effect; inconclusive = small, poorly fitted or top-dose-only effect, or another doubt; inactive = no such curve, though single readings can be large; an effect the other way counts as inactive or inconclusive.

SMILES	TSHR antagonist	uPA surface inh	TCR activator	PKM2 act
O=c1c2cc(F)ccc2sn1-c1ccc(F)cc1	u	-26.1%	-2.0%	x
Cc1cccc(NS(=O)(=O)c2ccc(C)c(C(=O)NC3CCN(Cc4ccccc4)CC3)c2)c1	x	-25.1%	7.1%	x
Cc1ccc(C2CC(c3ccc(NS(C)(=O)=O)cc3)=NN2C(=O)c2ccco2)cc1 (stereo not drawn)	0.0	-4.8%	-2.1%[46.1 µM]	u
Cc1ccc(CN=c2c([N+](=O)[O-])nn(-c3ccc(Cl)cc3)n2O)cc1	32.0	-23.4%	0.7%	-1.2%
Cc1onc(-c2ccccc2)c1C(=O)OCC(=O)NCc1ccc(F)cc1	1.4	-3.2%	-100.1%	x
COc1ccc(NC(=O)Cn2nnc(C(=O)NCc3cccs3)c2N)c(OC)c1	-131.5*	8.3%	-5.3%	x
O=C(Nc1ccc(Cl)cc1)c1nc[nH]c1C(=O)NCCCNC(=O)c1[nH]cnc1C(=O)Nc1ccc(Cl)cc1	-15.0	x	x	x
Oc1ccc(CNCc2ccc3c(c2)OCO3)c2cccnc12	-8.4	x	x	x
O=[N+]([O-])c1cc(Br)c(O)c(/C=N/Nc2nnnn2-c2cccc3ccccc23)c1	-74.5*	x	2.2%	-1.5%
NS(=O)(=O)c1ccc(Oc2ccc(S(N)(=O)=O)cc2)cc1	-3.9	4.2%	x	-1.3%
Cc1ccc(S(=O)(=O)/N=C2/NC(=O)/C(=C\c3cc(Br)cc(Br)c3O)S2)cc1	-99.8*	-18.2%	11.6%	x
CC(C)CN(C(=O)Cn1nnc(-c2ccc(F)cc2)n1)C1CCS(=O)(=O)C1 (stereo not drawn)	10.1	6.4%	4.0%	x
CC1CC(C)CN(C(=O)CCNC(=O)Cn2ccc3ccccc3c2=O)C1 (stereo not drawn)	5.7	-2.4%	1.5%	x
COCCCNC(=S)N1CCN(S(=O)(=O)c2ccc(OC)cc2)CC1	-0.8	6.6%	-1.6%	0.891µM*
COc1ccccc1N1CCN(C(=O)CCC(=O)N2CCN(c3ccc(F)cc3)CC2)CC1	-124.4*	3.1%	11.5%	0.2%
O=C1CC(Cc2ccccc2)C(=O)N1Cc1ccco1 (stereo not drawn)	8.1	1.1%	-3.2%	28.2µM*
O=C(CNS(=O)(=O)c1cccs1)N1CCN(c2ccccn2)CC1	-3.8	-2.2%	26.1%	22.4µM*
O=C(c1ccc(Cl)cc1)N1CCOc2ccccc21	-7.1	-11.3%	-3.3%	x
N#C/C(=C\c1cccc(Cl)c1)C(=O)c1ccccc1	-9.5	1.1%	-0.3%	20µM*
CCN(c1ccc(NC(=O)COC(=O)C2CCN(c3ccc(C(F)(F)F)cn3)CC2)cc1)C(C)C	x	17.0%	7.9%	x
COc1ccc(OCCOC(=O)c2ccc(F)c(S(=O)(=O)N3CCOCC3)c2)cc1	-14.6	-1.1%	-5.2%	x
Cc1ccc(CC2CC(=O)N(Cc3ccco3)C2=O)cc1 (stereo not drawn)	-20.8	-4.3%	-5.4%	u
COc1ccc(Cn2c(=O)[nH]c3cc(C(=O)N4CCN(Cc5ccccc5)CC4)ccc3c2=O)cc1	-30.2	-0.3%	2.7%	12.6µM*
O=C(CN1CCOCC1)Nc1ncc(Cc2ccccc2Cl)s1	10.5	5.5%	1.4%	-24.3%
Cc1cccc2c1-c1sc(C(=O)NCCCN3CCCC(C)C3)cc1CO2 (stereo not drawn)	-74.6*	u	-1.4%	x
SMILES	TSHR antagonist	uPA surface inh	TCR activator	PKM2 act
COc1ccc2c(c1)c1ncn(Cc3ccc(F)cc3)c(=O)c1n2C	-1.0	4.0%	0.6%	1.9%
c1ccc(-n2cc(CNCCc3cscn3)c(-c3ccc4c(c3)OCO4)n2)cc1	-5.4	-4.1%	-2.7%	-2.0%
Cc1ccc2cccc(Oc3ncnc4scc(-c5ccccc5)c34)c2n1	-84.0*	-0.9%	1.2%[46.1 µM]	-15.3%
O=C(Cc1ccccc1)NC1CCN(S(=O)(=O)c2cccc(F)c2)CC1	-3.7	0.3%	x	28.2µM*
CSc1ccc(/C=C/C(=O)NC(=O)c2ccccc2O)cc1	-27.6	11.2µM*	6.7%	-0.4%
CS(=O)(=O)Nc1ccc(C2=NN(C(=O)c3ccco3)C(c3ccccc3)C2)cc1 (stereo not drawn)	7.4	0.6%	0.2%[46.1 µM]	14.1µM*
COC(=O)c1ccc(Cn2cnc3c(Cl)ncnc32)cc1	x	-7.2%	1.8%	x
CCc1ccc(CCC(=O)Nc2ncc(Cc3ccccc3Cl)s2)o1	4.0	-13.6%	-4.2%[46.1 µM]	14.1µM*
CCCCNc1c(-c2ccc(OC)c(Sc3ccc(OC)cc3)c2)nc2ccccn12	-16.2	u	-3.7%	x
COc1cccc(C(=O)NCCN2C(=O)S/C(=C/c3cccs3)C2=O)c1OC	-0.4	5.0%	x	16.1%
COc1cccc(/C=C/C(=O)OCC(=O)N2c3ccccc3CC2C)c1OC (stereo not drawn)	-9.8	0.8%	9.5%	x
COc1ccc(Cl)cc1CC=NNC(=O)c1cccc(C)c1O	x	-3.3%	-2.0%	x
COc1ccc(-c2csc3ncnc(Oc4cccc5ccc(C)nc45)c23)cc1	-37.5	15.1%	-1.8%[46.1 µM]	1.5%
Cc1ccc(NC(=O)c2cc(N3C(=O)C=CC3=O)ccc2Cl)cc1C	-8.3	6.9%	1.6%[46.1 µM]	3.98µM*
CCCCSc1nc2sc3c(c2c(=O)n1-c1ccc(C)cc1)CCN(C)C3	-74.0*	-0.4%	6.1%	x
C=CC[N@@+]12CC[C@]34c5ccccc5N5/C=C6\C7N(/C=C(\C53)[C@@H](C[C@@H]41)/C(=C/CO)C2)c1ccccc1[C@@]71CC[N@@+]2(CC=C)C/C(=C\CO)[C@@H]6C[C@@H]12 (stereo partly drawn)	-2.4	2.1%	-5.0%	x
CSc1nnnc2ccccc12	x	-5.0%	1.5%	x
CN(CC(=O)Nc1ccc(F)cc1)C(=O)C1CC(=O)N(Cc2ccccc2)C1 (stereo not drawn)	-4.1	-5.3%	8.8%	-5.7%
O=c1c2sccc2nc(SCc2cc(=O)n3cc(Br)ccc3n2)n1Cc1ccccn1	-2.3	-8.2%	3.3%	7.94µM*
O=C(CCCc1nc2ccccc2s1)N1CCN(S(=O)(=O)c2cccs2)CC1	-10.5	-5.1%	-1.7%	4.47µM*
C=CS(=O)(=O)c1ccc(Oc2ccc(S(=O)(=O)C=C)cc2)cc1	-89.5*	69.8%	-4.0%[46.1 µM]	0.2%
COc1ccccc1S(=O)(=O)Nc1ccc(-c2nnc3n2CCCCC3)cc1	13.6	2.9%	3.5%	20µM*
Cn1ncc(SCc2ccccc2)c(Cl)c1=O	-4.9	-13.7%	3.9%	17.8µM*
COc1ccc(S(=O)(=O)N2CCN(C(=S)NCCc3ccccc3)CC2)cc1	-3.7	-7.2%	0.6%	0.3%
O=C(NNC(=S)NCc1ccccc1)c1ccc(Br)o1	3.3	2.82µM*	-1.2%	-3.2%
SMILES	TSHR antagonist	uPA surface inh	TCR activator	PKM2 act
Cc1cc(C)n(-c2ccc(C(=O)N3CC(C)OC(C)C3)cc2)n1 (stereo not drawn)	0.8	27.3%	-2.0%	-8.4%
COc1ccc(C2(c3ccc(OC)cc3)NC(=O)N(CC(=O)NC3CCCC3)C2=O)cc1	5.3	-3.4%	-2.5%	x
CCOC(=O)c1cc2c(ccn2C)n1CC(=O)N1CCN(c2ccc(F)cc2)CC1	-1.9	-7.1%	-21.7%	4.3%
O=C(Nc1ccc(Cl)cc1Cl)c1ccc2c(c1)OCCO2	-12.9	4.47µM*	-4.4%	x
COc1ccc(S(=O)(=O)N2CCCN(S(=O)(=O)c3ccc(OC)cc3C)CC2)c(C)c1	-6.1	1.6%	3.1%	8.91µM*
O=C(Nc1sc2c(c1C(=O)O)CCC2)C(=O)N1CCOCC1	-11.6	u	-6.5%	x
CCN1CCN(c2ccc(NC(=O)c3cc4ccccc4cc3OC)cc2C)CC1	3.0	11.2µM*	-0.8%	x
